Laboratory results taken from PubChem BioAssay AID748 (Sanford-Burnham Center for Chemical Genomics, 2007).
Among all 96,000 compounds or so, about 100 (0.1%) were called active. This is one part of a sample in which actives are shown more often than they occur.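 How the source made its calls: active means displacement above 50% at 20 µM plus a fluorescence interference ratio under 1.5; inactive means the rest.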 Entries with a potency or affinity are not part of this list.

Molecular target: Bcl-2-like protein 10 (Homo sapiens) (UniProt Q9HD36)
Assay: Bcl-B/TR3 peptide binding disruption – biochemical, fluorescence polarization, FITC-TR3 peptide, selectivity assay for Bfl-1 inhibitor project, primary screen (AID 748);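 further: plate controls were wells without compound for no effect and wells lacking Bcl-B protein for full effect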
Details: FP displacement of FITC-TR3 peptide from Bcl-B; at 20 µM; hits give high values

Row | SMILES | displacement
1 | ClC1=CCC2CN(CCN3CCCCC3)CC2C1 (stereo not given) | 67.7% (active)
2 | O=C1OCCN1P(=O)(c1ccccc1)c1ccccc1 | -1.2% (inactive)
3 | COc1ccc(C(=O)C2(C)N(O)C(C)C(c3cccs3)=[N+]2[O-])cc1 (stereo not given) | -5.6% (inactive)
4 | CCC(=NCC1CCCO1)c1c(O)n(-c2ccc(Cl)cc2)c(=O)[nH]c1=O (stereo not given) | -1.5% (inactive)
5 | O=c1cccc2n1CC1CC2CN(C(c2ccccc2)c2sc3ncnn3c2O)C1 (stereo not given) | -0.3% (inactive)
